Source: PubChem BioAssay (NCATS)
Where “and” joins values, the source holds several entries; their conditions need not be identical. Identical values can stand only once. Inconclusive results are not listed. Calls of active or inactive are those of the source. Calls follow the shape of the dose curve; as a rule, active = well fitted curve in the direction sought with a large enough effect; inconclusive = small, poorly fitted or top-dose-only effect, or another doubt; inactive = no such curve, though single readings can be large; an effect the other way counts as inactive or inconclusive.

Assays:
[1] = BET inhibitor-based combinations targeting novel dependencies in MECOM-rearranged (r) AML: SET-2 cell line (AID 2202231); conditions: SET-2 AML cells viability, CellTiter-Glo luminescence, 48 h; viability: hits give low values, concentration not given here; also: nearly all actives have a fitted effect of over 35% in size;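 as to viability: plate controls were DMSO treated cells for no effect and wells without cells for full effect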
How it was run: (§1)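 Luminescent ATP readout (CellTiter-Glo) after 48 hr drug exposure gives viability. Curves span 11 concentrations and are normalized to DMSO and empty wells. Activity is reported as area under the curve and its Z-transform within each cell line.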

[2] = BET inhibitor-based combinations targeting novel dependencies in MECOM-rearranged (r) AML: UCSD-AML1 cell line (AID 2202235); conditions: UCSD-AML1 AML cells viability, CellTiter-Glo, 48 h; series mostly up to 46 µM; also: nearly all actives have a fitted effect of over 40% in size
How it was run: (§2)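 Luminescent ATP readout (CellTiter-Glo, 15 min at room temperature) after 48 hr drug exposure gave viability. Dose-response curves, normalized to DMSO and empty-well controls, were summarized as area under the curve and its mean-centred Z-score.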

[3] = BET inhibitor-based combinations targeting novel dependencies in MECOM-rearranged (r) AML: AML-191 cell line (AID 2202236; also: nearly all actives have a fitted effect of over 35% in size); conditions: AML-191 viability, CellTiter-Glo luminescence, 48 h; series mostly up to 46 µM
How it was run: as §1

[4] = BET inhibitor-based combinations targeting novel dependencies in MECOM-rearranged (r) AML: HNT-34 cell line (AID 2202234); conditions: HNT-34 AML viability, CellTiter-Glo luminescence, 48 h; series mostly up to 46 µM; also: nearly all actives have a fitted effect of over 35% in size
How it was run: as §2

[5] = BET inhibitor-based combinations targeting novel dependencies in MECOM-rearranged (r) AML: AML-194 cell line (AID 2202237; also: nearly all actives have a fitted effect of over 40% in size); conditions: AML-194 (MECOM-r AML) viability, CellTiter-Glo, 48 h; series mostly up to 46 µM
How it was run: as §1

[6] = BET inhibitor-based combinations targeting novel dependencies in MECOM-rearranged (r) AML: OCI-AML3 cell line (AID 2202232); conditions: CellTiter-Glo luminescence, 48 h; Potency: OCI-AML3 viability; series mostly up to 46 µM; also: nearly all actives have a fitted effect of over 35% in size
How it was run: as §1

[7] = BET inhibitor-based combinations targeting novel dependencies in MECOM-rearranged (r) AML: MV-4-11 cell line (AID 2202233); conditions: MV-4-11 AML viability, CellTiter-Glo luminescence, 48 h; series mostly up to 46 µM; also: nearly all actives have a fitted effect of over 45% in size
How it was run: as §2
Potency is read from the fitted curve at half-maximal effect.

CS(=O)(=O)c1ccc([C@@H](CC2CCCC2)C(=O)Nc2nccs2)cc1
inactive: viability [1] 79.4% | Potency [2] | Potency [3]

O=c1ncccn1[C@@H]1O[C@H](CO)[C@@H](O)[C@H]1O
inactive: viability [1] 109% | Potency [4] | Potency [3] | Potency [5]

COC(=O)N(CC(=O)O)Cc1cccc(OCc2nc(-c3ccc(Cl)cc3)oc2C)c1
inactive: viability [1] 89% | Potency [2] | Potency [3] | Potency [5]

O=C(NCc1ccccc1)[C@H](Cc1ccccc1)NC(=O)[C@H]1O[C@@H]1C(=O)NCCc1ccc(O)cc1
inactive: viability [1] 105% | Potency [2] | Potency [3] | Potency [5]

COc1ccc(-c2ccc3c(N4CCOC[C@@H]4C)nc(N4CCOC[C@@H]4C)nc3n2)cc1CO
active: Potency [6] 0.148 µM | Potency [7] 0.132 µM

CCOC(=O)[C@@]1(CCCCCCOc2ccc(Cl)cc2)CO1
inactive: viability [1] 92% | Potency [2] | Potency [5]

O=C(NO)c1cnc(NC2(c3cccc(F)c3)CCCCC2)nc1
active: Potency [1] 9.34 µM | Potency [3] 10.5 µM

CN(CCOc1ccc(-c2ccc3c(c2)OCO3)cc1C(C)(C)C)CC(=O)O
inactive: viability [1] 105% | Potency [4] | Potency [2] | Potency [5]

CC/C(=C(/CC)c1ccc(O)cc1)c1ccc(O)cc1
inactive: Potency [2]
active: Potency [1] 20.9 µM

CN(C)c1ccccc1CN1CCCN(Cc2ccccc2N(C)C)C1c1ccncc1
inactive: viability [1] 99.7% | Potency [2] | Potency [3] | Potency [5]

O=C(O)CCCCN(CCc1ccccc1OCc1ccc(CCc2ccccc2)cc1)Cc1ccc(C(=O)O)cc1
inactive: viability [1] 108% | Potency [3] | Potency [5]
active: Potency [4] 2.09 µM

CN(C)CCN(C)C(=O)c1ccc(NC(=O)Nc2ccc(-c3nc(N4CCOCC4)c4ccn(CC(F)(F)F)c4n3)cc2)cc1
active: Potency [6] 0.934 µM

O=S(=O)(c1cccc2cnccc12)N1CCCNCC1
inactive: viability [1] 101% | Potency [4] | Potency [3] | Potency [5]

CCOc1ccc(Cc2cc([C@@H]3O[C@H](CO)[C@@H](O)[C@H](O)[C@H]3O)ccc2Cl)cc1
inactive: viability [1] 95% | Potency [4] | Potency [5]

CC[C@H]1OC(=O)[C@H](C)[C@@H](O[C@H]2C[C@@](C)(OC)[C@@H](O)[C@H](C)O2)[C@H](C)[C@@H](O[C@@H]2O[C@H](C)C[C@H](N(C)C)[C@H]2O)[C@](C)(O)C[C@@H](C)CN(C)[C@H](C)[C@@H](O)[C@]1(C)O
active: Potency [1] 0.468 µM
inactive: Potency [2] | Potency [5]

CONC(=O)Nc1ccc(-c2sc3c(c2CN(C)Cc2ccccc2)c(=O)n(-c2ccccc2)c(=O)n3Cc2c(F)cccc2F)cc1
inactive: viability [1] 104% | Potency [2]

OCCOc1ccc(/C(=C(/CCCl)c2ccccc2)c2ccccc2)cc1
active: Potency [1] 16.6 µM
inactive: Potency [5]

Cc1nc(NC(=O)N2CCC[C@H]2C(N)=O)sc1-c1csc(C(C)(C)C)n1
inactive: viability [1] 98.3% | Potency [4]
active: Potency [3] 16.6 µM

Nc1nc(OC(c2ccc(-c3cccc(F)c3)cc2)C(F)(F)F)cc(-c2ccc(C[C@H](N)C(=O)O)cc2)n1 (some centres undefined)
inactive: viability [1] 120% | Potency [2] | Potency [3] | Potency [5]

c1ccc(CNCc2ccc(CN3CCCNCCNCCCNCC3)cc2)nc1
inactive: viability [1] 110% | Potency [4] | Potency [2] | Potency [5]

Cc1cc(Nc2ncnc3ccc(NC4=NC(C)(C)CO4)cc23)ccc1Oc1ccn2ncnc2c1
active: Potency [1] 20.9 µM
inactive: Potency [2]

COc1cc(OC)c(NC(=O)Nc2cc(C)on2)cc1Cl
inactive: viability [1] 115% | Potency [4] | Potency [2] | Potency [3] | Potency [5]

CC1(C)CCC2(CC1)N[C@@H](C(=O)N[C@@H]1CC[C@@H](C(N)=O)OC1)[C@H](c1ccnc(Cl)c1F)[C@]21C(=O)Nc2cc(Cl)ccc21
active: Potency [6] 0.715 µM | Potency [7] 0.0715 µM | Potency [4] 0.16 µM | Potency [2] 0.201 µM | Potency [3] 0.358 µM | Potency [5] 0.637 µM

Cc1cc2cc(Oc3ccnc(Nc4cccc(CS(=O)(=O)NCCN(C)C)c4)n3)ccc2[nH]1
active: Potency [6] 20.9 µM | Potency [7] 3.32 µM | Potency [4] 13.2 µM | Potency [2] 16.6 µM | Potency [3] 18.6 µM | Potency [5] 16.6 µM

CC(=O)O[C@@]12CO[C@@H]1C[C@H](O)[C@@]1(C)C(=O)[C@H](O)C3=C(C)[C@@H](OC(=O)[C@H](O)[C@@H](NC(=O)OC(C)(C)C)c4ccccc4)C[C@@](O)([C@@H](OC(=O)c4ccccc4)[C@H]21)C3(C)C
active: Potency [6] 0.0033 µM | Potency [7] 0.0042 µM | Potency [4] 0.0037 µM | Potency [2] 0.0047 µM | Potency [3] 0.0132 µM | Potency [5] 0.0148 µM

CC(C)Oc1ccc(-c2nn([C@@H](C)c3oc4ccc(F)cc4c(=O)c3-c3cccc(F)c3)c3ncnc(N)c23)cc1F
inactive: Potency [2]
active: Potency [6] 11.8 µM | Potency [7] 16.6 µM | Potency [4] 20.9 µM

CN1CCN(Cc2ccc(Nc3ncc(Cl)c(Nc4ccccc4S(=O)(=O)N(C)C)n3)cc2)CC1
active: Potency [6] 0.191 µM | Potency [7] 0.0539 µM | Potency [4] 0.108 µM | Potency [2] 0.135 µM | Potency [3] 0.152 µM | Potency [5] 0.215 µM

C[C@@H]1CC2C3C[C@H](F)C4=CC(=O)C=C[C@]4(C)[C@@]3(F)[C@@H](O)C[C@]2(C)[C@@]1(OC(=O)c1ccco1)C(=O)SCF (some centres undefined)
active: Potency [6] 20.9 µM | Potency [7] 20.9 µM

O=c1cc(-c2cccc3c2Sc2ccccc2S3)oc(N2CCOCC2)c1
active: Potency [6] 13.2 µM | Potency [7] 18.6 µM

Cc1ccc(-c2nn(C(C)(C)CNC(=O)c3ccncc3)c3ncnc(N)c23)cc1
active: Potency [6] 16.6 µM | Potency [7] 11.8 µM | Potency [4] 8.33 µM | Potency [2] 7.42 µM | Potency [3] 7.42 µM | Potency [5] 7.42 µM

Cc1ccc(Nc2ncc3c(n2)N(C)C(=O)N(c2cc(NC(=O)c4cccc(C(F)(F)F)c4)ccc2C)C3)cn1
active: Potency [6] 0.263 µM | Potency [7] 0.0372 µM | Potency [4] 0.0118 µM | Potency [2] 0.0934 µM | Potency [3] 0.0833 µM

O=c1[nH]nc2c3c(cccc13)NC(CN1Cc3ccccc3C1)=N2
active: Potency [6] 16.6 µM | Potency [7] 16.6 µM

Cc1ccc2nc(NCCN)c3ncc(C)n3c2c1
active: Potency [6] 9.34 µM | Potency [7] 4.68 µM | Potency [4] 8.33 µM | Potency [2] 7.42 µM | Potency [3] 5.9 µM

COC1(c2sc3c(N4CCOCC4)nc(-c4cnc(N)nc4)nc3c2C)COC1
active: Potency [6] 0.525 µM | Potency [7] 0.59 µM | Potency [4] 0.468 µM | Potency [2] 0.186 µM

c1ccc(-c2cc(CCC3CCNCC3)c3ccccc3n2)cc1
active: Potency [6] 20.9 µM | Potency [7] 20.9 µM | Potency [4] 20.9 µM | Potency [2] 26.3 µM | Potency [3] 20.9 µM

CC(C)(O)CC[C@@H](O)[C@](C)(O)[C@H]1CC[C@@]2(O)C3=CC(=O)[C@@H]4C[C@@H](O)[C@@H](O)C[C@]4(C)[C@H]3CC[C@]12C
inactive: Potency [6] | Potency [7] | Potency [4] | Potency [2] | Potency [3] | Potency [5]

Cc1cc(C)c(CNC(=O)c2cc(-c3ccc(N4CCN(C)CC4)nc3)cc3c2c(C)cn3C(C)C)c(=O)[nH]1
active: Potency [6] 18.6 µM | Potency [7] 23.5 µM and 20.9 µM | Potency [4] 23.5 µM
inactive: Potency [2]

Nc1nc2c(c(=O)[nH]1)N1CN(c3ccc(C(=O)N[C@@H](CCC(=O)O)C(=O)O)cc3)CC1CN2 (some centres undefined)
active: Potency [6] 1.66 µM | Potency [7] 1.05 µM | Potency [4] 9.34 µM | Potency [2] 0.934 µM

CNc1nc(-c2ccc3c(N)n[nH]c3c2)cc(N2C[C@@H](C(=O)NC3CCCCC3)CC[C@H]2C)n1
active: Potency [6] 5.9 µM | Potency [7] 14.8 µM | Potency [4] 13.2 µM | Potency [2] 0.742 µM | Potency [3] 23.5 µM

COc1cc2c(Oc3ccc4[nH]c(C)cc4c3F)ccnc2cc1OCC1(N)CC1
active: Potency [6] 7.42 µM | Potency [7] 8.33 µM | Potency [4] 10.5 µM | Potency [2] 9.34 µM | Potency [3] 7.42 µM

CCOC(=O)c1c(CSc2ccccc2)n(C)c2cc(Br)c(O)c(CN(C)C)c12
active: Potency [6] 11.8 µM | Potency [7] 18.6 µM | Potency [4] 11.8 µM

CCc1ccc(N(CC(C)C)S(=O)(=O)c2ccc(OCC3CCOCC3)c(CO)c2)cc1
active: Potency [6] 14.8 µM | Potency [7] 18.6 µM

C=C1C(=O)O[C@@H]2[C@H]3O[C@]3(C)CC/C=C(\C)CC[C@@H]12
active: Potency [6] 6.61 µM | Potency [7] 5.25 µM | Potency [4] 7.42 µM | Potency [2] 10.5 µM | Potency [3] 9.34 µM | Potency [5] 11.8 µM

N#Cc1c(N(CC(=O)O)CC(=O)O)sc(C(=O)O)c1CC(=O)O
inactive: Potency [6] | Potency [7] | Potency [4] | Potency [2] | Potency [3]

CCNC(=O)Nc1ccc(-c2nc3c(c(N4CCOC[C@@H]4C)n2)CCN(C2COC2)C3)cc1
active: Potency [6] 1.48 µM | Potency [7] 1.32 µM | Potency [4] 1.05 µM

C/C(=C\c1csc(C)n1)[C@@H]1C[C@@H]2O[C@]2(C)CCC[C@H](C)[C@H](O)[C@@H](C)C(=O)C(C)(C)[C@@H](O)CC(=O)N1
active: Potency [6] 0.0209 µM | Potency [7] 0.0332 µM | Potency [4] 0.0148 µM | Potency [2] 0.0166 µM | Potency [3] 0.0235 µM | Potency [5] 0.0295 µM

Cc1c(Cl)cccc1S(=O)(=O)Nc1nc(CCN2CCOCC2=O)cs1
inactive: Potency [7] | Potency [4] | Potency [2]
active: Potency [6] 0.0742 µM

O=C(Nc1ncc(SCCN2CCCC2)s1)[C@]1(c2ccc(S(=O)(=O)C3CC3)cc2)C[C@H]1C1CCCCC1
active: Potency [6] 20.9 µM | Potency [7] 11.8 µM | Potency [4] 23.5 µM

CN[C@H]1CN(c2ccc3c(=O)c(C(=O)O)cn(-c4nccs4)c3n2)C[C@@H]1OC
active: Potency [6] 1.08 µM | Potency [7] 0.27 µM | Potency [4] 0.679 µM | Potency [2] 0.855 µM | Potency [3] 1.35 µM
